The values below come from PubChem BioAssay.

A short description of experiment [1]: optical density shifts of acrAB sulA E. coli – strain DRC41, OD650, 48 h, E. coli filamentation inducer project, primary screen (AID 1152).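 Further: E. coli MC1000 strain DRC41 lacking acrAB efflux pump and sulA.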 Conditions: higher = more signal, called active from +8 up or from −8 down.
Experiment [2] can be described thus: probe aLefty1 binding on compound microarray – biochemical, small-molecule microarray, 635/667 nm fluorescence, primary screen (AID 1153).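 Further: score merges spot fluorescence with signal-to-noise ratio from the scanned slide images.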 The following applies: higher = more signal.
Experiment [3] can be described thus: plasmodial surface anion channel blockers, osmotic lysis – cell-based, P. falciparum Indochina, OD700, 1 h, primary screen (AID 1154). Conditions: P. falciparum Indochina infected RBC osmotic lysis, higher = more signal, called active from +8 up or from −8 down.
Experiment [4] in a line: plasmodial surface anion channel blockers, osmotic lysis – cell-based, P. falciparum Indochina, OD700, 2 h, primary screen (AID 1155).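 Further: lysis reports solute entry through the parasite surface anion channel PSAC.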 Conditions: P. falciparum Indochina infected erythrocytes, higher = more signal, called active from +8 up or from −8 down.
Experiment [5] can be described thus: changes in parasitized red cell lysis, either direction – P. falciparum Indochina, OD700, 3 h, PSAC antagonist project, primary screen (AID 1156). The following applies: P. falciparum-infected erythrocytes, osmotic lysis, higher = more signal, called active from +8 up or from −8 down.
A short description of experiment [6]: plasmodial surface anion channel blockers, osmotic lysis – cell-based, P. falciparum Indochina, OD700, 18 h, primary screen (AID 1157). Conditions: P. falciparum Indochina infected erythrocytes, osmotic lysis OD700, 18 h; higher = more signal, called active from +8 up or from −8 down.
Experiment [7] in a line: S6 kinase pathway phospho-S6 level changes – cell-based, A549, cytoblot, luminescence, serum-stimulated, primary screen (AID 1158).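 Further: serum-stimulated A549 lung adenocarcinoma cells; signal is phosphorylated S6 detected by cytoblot immunostaining with HRP secondary.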 Conditions: 5 h, higher = more signal.
Experiment [8] concerns the target NADPH oxidase 2 (Homo sapiens) (UniProt P04839). As to the kind of experiment: compounds shifting NOX2 Amplex Red fluorescence – cell-based, HEK293-NOX2, PMA-stimulated, NOX inhibitor project, primary screen (AID 1159). Further: test concentration not given here. Conditions: 45 min, higher = more signal, called active from +8 up or from −8 down.
Experiment [9] concerns the target NADPH oxidase 4 (Homo sapiens) (UniProt Q9NPH5). The experiment in a line: compounds shifting NOX4 Amplex Red fluorescence – cell-based, HEK293-NOX4, tetracycline-induced, NOX inhibitor project, primary screen (AID 1160). Conditions: HEK293-NOX4, Amplex Red H2O2 fluorescence, 45 min; higher = more signal, called active from +8 up or from −8 down.
In experiment [10] the target is NADPH oxidase 5 (Homo sapiens) (UniProt Q96PH1). The experiment in a line: compounds shifting NOX5 Amplex Red fluorescence – cell-based, HEK293-NOX5, NOX inhibitor project, primary screen (AID 1161). The following applies: HEK293-NOX5, ionomycin, 45 min, higher = more signal.
Sequence of NADPH oxidase 5 (Homo sapiens) (Q96PH1 whole entry, looked up): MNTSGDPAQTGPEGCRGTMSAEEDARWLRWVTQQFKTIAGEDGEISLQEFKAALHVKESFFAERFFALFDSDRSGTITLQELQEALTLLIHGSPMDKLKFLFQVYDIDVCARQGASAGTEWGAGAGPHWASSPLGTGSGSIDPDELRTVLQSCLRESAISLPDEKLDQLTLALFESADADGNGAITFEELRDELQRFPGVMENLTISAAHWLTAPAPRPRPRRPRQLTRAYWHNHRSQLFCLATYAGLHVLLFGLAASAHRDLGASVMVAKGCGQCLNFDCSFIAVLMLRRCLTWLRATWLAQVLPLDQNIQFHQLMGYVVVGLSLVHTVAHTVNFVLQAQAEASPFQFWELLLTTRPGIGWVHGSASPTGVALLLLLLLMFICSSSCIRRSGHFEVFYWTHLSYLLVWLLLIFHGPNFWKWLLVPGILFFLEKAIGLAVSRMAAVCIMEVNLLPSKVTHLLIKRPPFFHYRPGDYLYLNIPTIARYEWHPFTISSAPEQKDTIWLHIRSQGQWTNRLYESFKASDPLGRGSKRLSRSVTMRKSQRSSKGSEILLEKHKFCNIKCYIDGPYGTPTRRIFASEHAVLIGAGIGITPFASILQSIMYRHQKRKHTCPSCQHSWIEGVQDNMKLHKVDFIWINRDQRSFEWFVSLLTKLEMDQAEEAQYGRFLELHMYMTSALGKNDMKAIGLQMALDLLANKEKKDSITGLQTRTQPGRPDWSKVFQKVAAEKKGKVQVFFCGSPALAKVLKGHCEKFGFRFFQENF
The nature of experiment [11]: compound effects on lung adenocarcinoma cell viability – A549, calcein-AM fluorescence, 48 h, basal, profiling panel (AID 1162). Further: test concentration not given here. The following applies: higher = more signal.
Experiment [12] is described as follows: compound effects on differentiated 3T3-L1 adipocyte viability – cell-based, 3T3-L1 adipocytes, calcein-AM fluorescence, 48 h, basal, profiling panel (AID 1163). Further: test concentration not given here. The following applies: 3T3-L1 adipocytes viability, higher = more signal.
Experiment [13] can be described thus: compound effects on hepatocellular carcinoma cell viability – HepG2, calcein-AM fluorescence, 48 h, basal, profiling panel (AID 1164). Further: test concentration not given here. The following applies: higher = more signal.
A short description of experiment [14]: compound effects on multiple myeloma cell viability – MM1S, calcein-AM fluorescence, 48 h, basal, profiling panel (AID 1165).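 Further: viability of MM1S multiple myeloma cells under basal unstimulated conditions; test concentration not given here.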 The following applies: higher = more signal.
Experiment [15] is described as follows: calcein-AM signal in unstimulated myeloma cells – cell-based, calcein-AM fluorescence, 48 h, PK04 Diversity Set, profiling panel (AID 1166).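 Further: cells grown under basal conditions without added stimulus; test concentration not given here.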 Conditions: RPMI8226 myeloma viability, higher = more signal.
The nature of experiment [16]: JC-1 mitochondrial signal, unstimulated HepG2 cells – cell-based, JC-1 fluorescence, 24 h, 100 nL compound, profiling panel (AID 1167). Further: test concentration not given here. The following applies: HepG2 mitochondrial potential, higher = more signal.
Experiment [17] in a line: JC-1 mitochondrial signal, unstimulated adipocytes – cell-based, JC-1 fluorescence, 3T3-L1 adipocytes, 24 h, 100 nL compound, profiling panel (AID 1168). Further: test concentration not given here. The following applies: JC-1 mitochondrial fluorescence, higher = more signal, called active from +8 up or from −8 down.
A short description of experiment [18]: JC-1 mitochondrial signal, unstimulated myeloma cells – cell-based, JC-1 fluorescence, RPMI8226, 24 h, 100 nL compound, profiling panel (AID 1169). Further: test concentration not given here. The following applies: JC-1 mitochondrial potential fluorescence, higher = more signal.
The nature of experiment [19]: JC-1 mitochondrial signal, unstimulated MM1S myeloma – cell-based, JC-1 fluorescence, 24 h, 100 nL compound, profiling panel (AID 1170). Further: test concentration not given here. Conditions: MM1S mitochondrial potential, higher = more signal.
Experiment [20] is described as follows: resazurin metabolic signal in A549 cells – cell-based, resazurin fluorescence, 24 h, PK04 Diversity Set, profiling panel (AID 1171). Further: test concentration not given here. The following applies: A549 viability, higher = more signal, called active from +8 up or from −8 down. Background: Resazurin is reduced to fluorescent resorufin, in cell work by metabolically active cells.

“And” between values parts separate entries of the source, which are not always exact repeats. Equal values may be shown once. The source made the active and inactive calls.

Sequence of NADPH oxidase 4 (Homo sapiens) (Q9NPH5 whole entry, looked up): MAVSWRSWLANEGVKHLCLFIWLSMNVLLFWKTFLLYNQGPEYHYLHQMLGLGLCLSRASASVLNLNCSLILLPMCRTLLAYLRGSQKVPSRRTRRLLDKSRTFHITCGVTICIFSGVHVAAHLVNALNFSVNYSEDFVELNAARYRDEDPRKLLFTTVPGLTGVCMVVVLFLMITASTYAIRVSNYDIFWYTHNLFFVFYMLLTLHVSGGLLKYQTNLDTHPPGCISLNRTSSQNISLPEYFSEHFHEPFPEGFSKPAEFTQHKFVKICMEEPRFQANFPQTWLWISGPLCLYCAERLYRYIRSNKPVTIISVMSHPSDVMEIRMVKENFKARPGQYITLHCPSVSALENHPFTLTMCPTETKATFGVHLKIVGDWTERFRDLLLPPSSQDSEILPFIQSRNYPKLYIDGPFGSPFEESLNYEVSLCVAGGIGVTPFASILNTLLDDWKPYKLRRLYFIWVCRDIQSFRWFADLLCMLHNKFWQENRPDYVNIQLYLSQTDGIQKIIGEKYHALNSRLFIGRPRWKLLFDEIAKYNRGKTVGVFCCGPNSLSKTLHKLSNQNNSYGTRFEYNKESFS
Sequence of NADPH oxidase 2 (Homo sapiens) (P04839 whole entry, looked up): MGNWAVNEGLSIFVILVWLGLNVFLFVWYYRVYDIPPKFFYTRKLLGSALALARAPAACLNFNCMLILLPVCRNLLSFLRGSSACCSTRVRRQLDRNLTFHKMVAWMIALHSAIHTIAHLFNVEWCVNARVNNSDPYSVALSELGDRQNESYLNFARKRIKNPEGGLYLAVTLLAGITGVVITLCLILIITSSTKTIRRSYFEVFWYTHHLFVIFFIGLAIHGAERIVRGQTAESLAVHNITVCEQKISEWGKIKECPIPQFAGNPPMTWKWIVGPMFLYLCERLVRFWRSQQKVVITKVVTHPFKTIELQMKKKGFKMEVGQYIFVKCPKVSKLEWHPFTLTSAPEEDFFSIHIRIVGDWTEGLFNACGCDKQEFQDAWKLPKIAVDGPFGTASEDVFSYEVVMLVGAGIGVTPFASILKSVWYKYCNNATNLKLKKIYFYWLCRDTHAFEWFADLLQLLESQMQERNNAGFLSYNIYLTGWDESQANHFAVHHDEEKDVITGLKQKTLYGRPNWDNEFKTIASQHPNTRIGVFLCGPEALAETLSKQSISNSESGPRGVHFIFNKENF

As for `C=CCN(CCCCC)C(=O)C(c1cccs1)N(C(=O)/C=C\C(=O)O)c1ccc(CCO)cc1` (stereo not given), the z-score is 0.539 (inactive) and 0.137 (inactive) in experiment [1]; 0.0722 (inactive) and -0.629 (inactive) in experiment [3]; 0.181 (inactive) and -0.255 (inactive) in experiment [4]; -0.533 (inactive) and -0.741 (inactive) in experiment [5]; 0.0113 (inactive) and 0.0094 (inactive) in experiment [6]; 0.0901 and -0.111 in experiment [7]. In addition, the z-score was 0.259 (inactive) and -0.0131 (inactive) in [8]; -0.6 (inactive) and -0.665 (inactive) in [9]; 0.614 and 0.19 in [10]; 1.11 and 0.437 in experiment [11]; -4.27 and -0.651 in experiment [12]; 0.877 and 1.59 in [13]. Besides, the z-score in experiment [14] was 1.78 and 1.21; in experiment [15] it was -0.174 and 0.104; in experiment [16] it was -0.087 and 0.966; in experiment [17] it was -0.177 (inactive) and 0.506 (inactive); in experiment [18], 1.26 and -0.556; in [19] it was -0.138 and -0.377. Also, the z-score in experiment [20] was -0.235 (inactive) and -0.813 (inactive). For the same compound, in [2], the composite z-score is -0.147 and -0.15.
For the compound `CC(C)C(=O)N[C@@H]1CCCN1C(=O)C=Cc1ccccc1`, the z-score in experiment [1] was 0.214 (inactive); in experiment [3], -0.272 (inactive); in experiment [4] it was 0.274 (inactive); in [5], -0.77 (inactive); in experiment [6], -0.241 (inactive); in experiment [7], -0.685. In addition, the z-score in [8] was -0.457 (inactive); in experiment [9] it was 0.53 (inactive); in [10], 0.434; in experiment [11], 0.516; in [12], 0.709; in experiment [13], 0.546. In addition, the z-score in experiment [14] was 0.391; in experiment [15], -0.463; in [16] it was -0.201; in experiment [17], -0.481 (inactive); in [18], 0.119; in experiment [19], 0.304. In experiment [20], the z-score was -0.123 (inactive). The composite z-score in [2] is -0.101.
Consider `CO[C@@H]1COC(=O)[C@H](Cc2ccccc2)NC(=O)CC=C[C@@H](C)[C@H](OC)COC(=O)[C@@H](C)NC(=O)CC=C[C@H]1C`, for which the z-score was -0.582 (inactive) and 0.887 (inactive) in experiment [1]; -0.712 (inactive) and -0.142 (inactive) in experiment [3]; -0.999 (inactive) and -0.463 (inactive) in [4]; 0.932 (inactive) and 0.0469 (inactive) in [5]; -2.07 (inactive) and -1.44 (inactive) in experiment [6]; 0.758 and 0.682 in experiment [7]. The z-score in experiment [8] was 0.0254 (inactive) and -0.582 (inactive); in experiment [9], 0.859 (inactive) and 0.551 (inactive); in experiment [10], -0.106 and 0.66; in [11] it was -0.0911 and -0.304; in experiment [12] it was 0.686 and -0.191; in [13] it was 0.0488 and 1.09. The z-score in [14] was 0.144 and 0.329; in experiment [15], 0.173 and 1.12; in [16], 0.999 and -0.15; in experiment [17], 0.67 (inactive) and 1.56 (inactive); in experiment [18] it was 0.645 and -0.266; in [19] it was 0.452 and 0.623. Also, the z-score in experiment [20] was 0.632 (inactive) and 0.35 (inactive). For the same compound, in experiment [2], the composite z-score is -0.0536 and -0.425.
For `CCOC(=O)[C@H](CC(C)C)NC(=O)CCC1CC(OC(=O)NCc2cccc3ccccc23)CC2(CCCC(COC(=O)NCc3ccccc3)O2)O1` (stereo not given in full), the z-score in [1] was -0.42 (inactive); in experiment [3] it was 0.56 (inactive); in experiment [4] it was -0.166 (inactive); in [5], -1.33 (inactive); in experiment [6] it was 0.097 (inactive); in experiment [7], -0.194. The z-score in [8] was 0.209 (inactive); in experiment [9], 0.0251 (inactive); in experiment [10] it was 0.281; in experiment [11] it was 0.531; in experiment [12], -0.172; in experiment [13] it was -0.435. Further, the z-score in experiment [14] is 0.184; in experiment [15], 0.0523; in experiment [16], 2.45; in experiment [17], 0.472 (inactive); in experiment [18] it was 0.0897; in experiment [19], -0.717. In experiment [20], the z-score was 0.586 (inactive). Moreover, in experiment [2], the composite z-score is -0.393.
